Bioassay records from PubChem.
Rab9 prom act: activators of Rab9 promoter. Huh7 Rab9 promoter-luciferase reporter, luminescence, 24 h. Potency, µM (series often up to 9.22 µM), for the others: at the highest dose activation, negative = inhibition, hits mostly activators. 320,000 compounds, 2.8% hits; also: % of control where 0% means no effect; nearly all actives have a fitted effect of over 60% in size
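Measured in stably transfected Huh7 cells bearing a Rab9 promoter–luciferase construct: 24 h compound treatment at 37 °C, followed by luminescence detection.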
ELG1 genotoxic: inducers of genotoxicity in HEK293T ELG1-luciferase cells; HEK293T ELG1-luciferase reporter, luminescence, 16 h; Potency, µM (titrated, usually from 46 µM), for inactives: at the top dose activity change, positive = activation, hits mostly activators; 330,000 compounds, 1.3% hits; AID 504466; also: % of control where 0% means no effect; nearly all actives have a fitted effect of over 60% in size
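HEK293T cells expressing luciferase-tagged ELG1 were exposed to compound or DMSO vehicle for 16 hr at 37 °C and 5% CO2. Luciferase activity was then measured with ONE-Glo after 30 min at room temperature.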
KinaseGlo FLuc: blocks Kinase-Glo luciferase, a counter-screen artifact. Potency, µM (highest dose often 38.3 µM), for inactives: at the highest dose activity change, negative = inhibition, hits mostly inhibitors. Q27757. 200,000 compounds, 0.28% hits. Kinase-Glo luciferase, ATP luminescence, 8 min; also: % is scaled to controls: 0 for no effect and ±100 for the full control effect; nearly all actives have a fitted effect of over 60% in size
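Substrate mix (final 50 mM imidazole pH 7.2, 50 mM KCl, 7 mM MgCl2, 10 uM ATP, 0.01% Tween 20, 0.05% BSA) plus pin-tool compound, then Kinase-Glo detection mix; 8 min ambient, luminescence read.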
FLuc counter: counter-screen for miR-21 project: firefly luciferase inhibitors or activators; P08659; Potency, µM (doses to about 57.5 µM), without a hit: at the top dose activity change, negative = inhibition, actives largely listed as inhibitors; AID 588342; 360,000 compounds, 6.9% hits; purified FLuc, Km substrates, luminescence inhibition;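 also: plate controls were vehicle for no effect and reference inhibitor for full effect; nearly all actives have a fitted effect of over 55% in size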
Target sequence (P08659 whole entry, looked up): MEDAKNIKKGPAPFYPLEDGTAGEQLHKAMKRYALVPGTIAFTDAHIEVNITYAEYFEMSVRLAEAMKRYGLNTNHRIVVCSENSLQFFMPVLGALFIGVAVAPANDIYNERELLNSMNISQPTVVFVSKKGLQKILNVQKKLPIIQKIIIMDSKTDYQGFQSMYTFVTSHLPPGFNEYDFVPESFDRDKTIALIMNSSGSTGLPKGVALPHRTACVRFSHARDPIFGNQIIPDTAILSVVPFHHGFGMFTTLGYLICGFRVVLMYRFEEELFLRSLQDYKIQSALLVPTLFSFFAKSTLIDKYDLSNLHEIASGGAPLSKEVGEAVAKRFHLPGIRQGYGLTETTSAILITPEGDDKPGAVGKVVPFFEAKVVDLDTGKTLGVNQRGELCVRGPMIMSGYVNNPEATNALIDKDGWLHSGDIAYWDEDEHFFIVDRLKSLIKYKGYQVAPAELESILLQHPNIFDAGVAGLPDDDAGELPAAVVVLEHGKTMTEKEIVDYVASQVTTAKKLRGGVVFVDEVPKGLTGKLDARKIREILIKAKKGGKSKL
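Biochemical qHTS of compounds, final roughly 60 µM downward over six points, against 10 nM purified firefly luciferase using Km concentrations of substrates (10 uM D-luciferin, 10 uM ATP) in Tris acetate pH 7.5 buffer; luminescence output.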
SMN2 splice enh: SMN2 splice variant enhancement | HEK293 SMN2-luciferase splicing reporter, luminescence, 30-36 h | Potency, µM (titrated, usually from 46.1 µM), without a hit: at the top dose activity change, positive = activation, hits mostly activators | 210,000 compounds, 2.8% hits | AID 1458; also: % of control where 0% means no effect; nearly all actives have a fitted effect of over 55% in size
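qHTS luciferase splicing reporter: luminescence rises when SMN2 exon 7 is included in transfected HEK293 cells. Compound exposure lasted 30-36 h at 37C, with 4.5 mM final sodium butyrate as control, followed by a ONE-Glo read.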
NPC1 promoter act: activators of NPC1 promoter. 320,000 compounds, 2.4% hits. Potency, µM (series often up to 9.22 µM), inactives show at the top dose activation, hits mostly activators. Huh7 NPC1 promoter luciferase reporter, 24 h; also: % of control where 0% means no effect; nearly all actives have a fitted effect of over 60% in size
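Compounds in DMSO were transferred onto Huh7 NPC1-luciferase reporter cells pre-incubated 2 h; after 24 h at 37 °C, Amplite reagent was dispensed and luminescence recorded 10 min later.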
* marks the source's active call; other numbers are inactive results; ? = inconclusive; . = no result shown; [ ] = another dose, or the depositor's remark. The list is not random: actives were taken first. Their share in the collection is about 7.5%. Calls follow the shape of the dose curve; as a rule, active = well fitted curve in the direction sought with a large enough effect; inconclusive = small, poorly fitted or top-dose-only effect, or another doubt; inactive = no such curve, though single readings can be large; an effect the other way counts as inactive or inconclusive. Potency is read from the fitted curve at half-maximal effect.

SMILES	Rab9 prom act	ELG1 genotoxic	KinaseGlo FLuc	FLuc counter	SMN2 splice enh	NPC1 promoter act
CCCS(=O)(=O)Nc1cc2c(cc1NCc1ccccc1)n(C)c(=O)n2C	.	.	.	?	5.6µM*	.
CC(Cc1cccs1)NC(=O)Nc1ccccc1 (stereo unspecified)	19%	6%	0%	?	-12%	20%
COC(=O)C1=C(C)N(Cc2ccccc2)C(=S)N[C@H]1CCc1ccccc1	-2%	.	.	5%	.	-2%
Cc1c(C(=O)N2CCOCC2)sc(NC(=O)CCl)c1C#N	-5%	-13%	.	0%	.	-7%
O=C(CSc1ncnc2sc3c(c12)CCCC3)c1ccco1	?	0%	-7%	12µM*	13%	15%
CCOc1ccc(-c2nnc(SCC(=O)N3CCNC3=O)o2)cc1	2µM*	?	.	5.4µM*	.	2µM*
Cc1ccc(CNc2nnc(C)c3nnn(Cc4ccc(F)cc4)c23)cc1	.	.	.	-6%	0%	.
COc1ccc(-n2nc(C(=O)NCC(=O)N3CCN(c4ccccn4)CC3)c3ccccc3c2=O)cc1OC	18%	-4%	0%	4.8µM*	-1%	-4%
O=C(Nc1cccc(C(=O)N2CCCCC2)c1)c1ccccc1Br	-1%	-2%	.	1%	.	-1%
CCN(CC)S(=O)(=O)c1nnc(NC(=O)c2ccc(Br)cc2)s1	.	.	.	-7%	.	.
O=C(CN1CCN(C(=O)CNC(=O)c2ccc3c(c2)OCO3)CC1)Nc1cccc(F)c1	-1%	4%	.	0%	.	-2%
CCOc1ccc(-c2cc3c(=O)n(Cc4nc(-c5ccc(OCC)c(OC)c5)oc4C)ccn3n2)cc1Cl	.	.	.	-5%	-2%	.
COc1ccccc1NC(=O)CSc1nnc(-c2ccoc2C)o1	?	?	.	-15%	.	?
Cc1ccc2[nH]c3c(NCCN4CCOCC4)ncnc3c2c1	7%	29%	-5%	?	-32%	14%
Cc1cccc(-c2noc(CN(C3CCCCC3)S(=O)(=O)c3ccc(F)cc3)n2)c1	.	.	.	-9%	-7%	.
Cc1c(NS(=O)(=O)c2cccs2)cccc1-c1nc2cccnc2s1	13%	-4%	.	19µM*	.	-2%
Fc1ccc(-c2cnn3c(-c4cccs4)ccnc23)cc1	4µM*	7%	-11%	0.76µM*	3.2µM*	4.5µM*
O=C1C2C3C=CC(C3)C2C(=O)N1/N=C/c1cc(Br)cc([N+](=O)[O-])c1O (stereo unspecified)	-5%	11%	1%	19µM*	-16%	-4%
O=C(N/N=C/c1ccccc1[N+](=O)[O-])c1cccs1	2.5µM*	?	.	6.7µM*	.	?
O=C(CSc1ccccc1C(=O)NCc1ccccc1)NC1CCCCCCC1	-4%	-5%	2%	24µM*	-37%	-3%
CC(C(=O)O)n1cc(Cl)cn1 (stereo unspecified)	1%	29%	0%	6%	-26%	0%
COc1ccc(/C=C2\SC(=S)N(CC(=O)NC3C=CS(=O)(=O)C3)C2=O)cc1 (stereo unspecified)	1%	2%	.	1.9µM*	.	3%
c1ccc2cc(C3=NCCN3)ncc2c1	.	.	-1%	.	.	.
Cc1cccc(-c2nc3c4ccccc4n(CC(=O)Nc4cccc(F)c4)c(=O)n3n2)c1	.	.	.	24µM*	.	.
Cc1ccccc1C(=O)Nc1cccc(-c2cn3cccnc3n2)c1	.	.	.	-4%	.	.
SMILES	Rab9 prom act	ELG1 genotoxic	KinaseGlo FLuc	FLuc counter	SMN2 splice enh	NPC1 promoter act
CCOP(=O)(OCC)/C(=N/OC(=O)c1ccc(Cl)cc1Cl)C(N)=O	-4%	1%	.	-18%	.	-11%
COC(=O)Cc1cc(=O)[nH]c(Nc2nc3ccccc3o2)n1	-4%	8%	4%	17µM*	24%	5%
COc1ccc(-c2nc3sc(CCNC(=O)c4cc(Cl)ccc4OC)c(C)n3n2)cc1	.	.	.	7.6µM*	.	.
O=C(c1cc(-c2ccccc2)nc2ccccc12)N1CCCc2ccccc21	11%	-3%	-1%	17µM*	-12%[1.84 µM]	-1%
CCc1cc2c(=O)n(-c3ccc(C)cc3)cnc2s1	2.5µM*	?	-7%	11µM*	3.2µM*	4µM*
Cc1ccc(N2CC(NC(=O)C3CC3)CC2=O)cc1C (stereo unspecified)	.	.	.	0%	.	.
O=C(/C=C/c1ccc(Cl)cc1Cl)N1CCc2ccccc21	0.79µM*	6.5µM*	-23%	0.6µM*	2.5µM*	1.6µM*
CS(=O)(=O)c1ccc2nc(NC(=O)c3cc(-c4ccccc4)nn3-c3ccccc3)sc2c1	-2%	-5%	-1%	-7%	-27%	-3%
Cc1ccc(-c2cc(C(=O)O)c3cc(Br)ccc3n2)s1	22%	6%	.	2.4µM*	.	?
Cc1ccc(-n2nc(CO)c(C(=O)NCCc3ccccc3)n2)cc1C	.	.	.	-5%	4%	.
C=CCNc1nc(NCc2ccccc2)c(C#N)c2c1CN(C)CC2	2%	-3%	-1%	1%	22µM*	-5%
O=C(Oc1ccccc1Cl)c1cc(-c2ccc3c(c2)OCCO3)on1	.	.	.	2.7µM*	.	.
CN(Cc1ccccc1)C(=O)C1CCN(S(=O)(=O)Cc2ccccc2)CC1	.	.	.	-5%	.	.
Cc1ccc(Oc2ccc(OCC(=O)Nc3ccncc3)cc2)cc1	.	3%	.	.	.	.
C=CCn1c(=S)[nH]c2scc(-c3cccs3)c2c1=O	1%	-21%	3%	13µM*	-79%	-3%
CC1(C#CC[N+]2(C)CCCCC2)CCC2C(O1)c1ccccc1OC2(C)C (stereo unspecified)	-2%	17%	0%	-4%	12%	6%
O=C(O)c1c2c(nc3ccccc13)/C(=C/c1ccc(OC(F)F)cc1)CCC2	?	?	.	12µM*	.	?
